{"source": "PubChem BioAssay AID1851", "about": "(National Center for Advancing Translational Sciences (NCATS), 2009)", "note": "Screen size: about 16,000 compounds; about 5,100 (32%) were called active. Not shown: some 25% with an inconclusive outcome. The list shows a part of the results. A number with no mark means an inactive call. Calls come from the whole dose curve; as a rule, active = well fitted curve in the direction sought with a large enough effect; inconclusive = small, poorly fitted or top-dose-only effect, or effect the other way; inactive = no such curve, though single readings can be large or run the other way. % is set by controls: 0 for no effect and ±100 for the full control effect.", "data": [{"biological_target": "Cytochrome P450 3A4 (Homo sapiens) (UniProt P08684)", "sequence (P08684 whole entry, looked up)": "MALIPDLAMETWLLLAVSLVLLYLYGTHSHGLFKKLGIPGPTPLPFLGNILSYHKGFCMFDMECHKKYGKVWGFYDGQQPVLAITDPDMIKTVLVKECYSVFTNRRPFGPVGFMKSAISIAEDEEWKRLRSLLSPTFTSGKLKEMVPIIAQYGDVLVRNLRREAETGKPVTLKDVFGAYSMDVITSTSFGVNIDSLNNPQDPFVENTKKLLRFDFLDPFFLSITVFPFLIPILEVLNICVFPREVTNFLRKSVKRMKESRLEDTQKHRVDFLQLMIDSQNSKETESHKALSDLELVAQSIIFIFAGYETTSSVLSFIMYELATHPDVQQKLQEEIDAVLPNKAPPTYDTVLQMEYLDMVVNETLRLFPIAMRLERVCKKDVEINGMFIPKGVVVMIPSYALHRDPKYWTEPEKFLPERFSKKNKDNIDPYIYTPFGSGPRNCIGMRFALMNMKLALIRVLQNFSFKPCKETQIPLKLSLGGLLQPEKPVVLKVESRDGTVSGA", "experiment": "Cytochrome panel assay with activity outcomes", "settings": "recombinant CYP, pro-luciferin dealkylation, luminescence, p450-cyp3a4; series mostly up to 57.1 µM", "values": [{"compound": "OCCNc1nc(SCc2ccccc2)nc2sc3c(c12)CCC3", "activity, negative = inhibition": "-25% [at 11.4 µM]"}, {"compound": "O=C(O)c1cccc(N2CCCC2=O)c1", "AC50": "8.91 µM (active)"}, {"compound": "N[C@@H](C(=O)O)c1ccc(C(=O)O)cc1", "AC50": "inactive"}, {"compound": "Cn1c(=O)c2c(nc(C(=N)SCC(=O)O)n2C)n(C)c1=O", "activity, negative = inhibition": "-27.7% [at 11.4 µM]"}, {"compound": "COC(=O)N1CCC2(CCN(Cc3cc(C(F)(F)F)cc(C(F)(F)F)c3)CC2)CC1", "AC50": "inactive"}, {"compound": "COc1ccc(Oc2ncc3nc(-c4cccs4)c(=O)n(C)c3n2)cc1", "AC50": "3.98 µM (active)"}, {"compound": "O=C(c1csnn1)N1CCC2(CCCN(Cc3ccccc3)C2)CC1", "AC50": "inactive"}, {"compound": "CC(CC(=O)O)(CC(=O)O)c1ccccc1", "activity, negative = inhibition": "0.682% [at 11.4 µM]"}, {"compound": "NS(=O)(=O)c1nc(S(=O)(=O)O)c2[nH]cnc2n1", "activity, negative = inhibition": "-3.98% [at 11.4 µM]"}, {"compound": "COc1ccccc1NC(=O)CN1CCN(CC(=O)Nc2ccc(OCc3ccccc3)cc2)CC1", "AC50": "inactive"}, {"compound": "COc1ccc(/C=N/N(C(C)=O)c2nc(-c3ccc(C)cc3)cs2)cc1", "AC50": "inactive"}, {"compound": "O=C(Nc1cccc(F)c1)N1CCC2(CCNCC2)CC1", "AC50": "inactive"}, {"compound": "CC(=O)c1c(C)nc(-c2ccccc2)n1O", "AC50": "inactive"}, {"compound": "COc1ccccc1NC(=O)Cn1cncc1-c1ccc([N+](=O)[O-])cc1", "AC50": "14.1 µM (active)"}, {"compound": "CCCS(=O)(=O)N1CCCC(C(=O)NCc2cccnc2)C1", "note": "(stereo unspecified)", "activity, negative = inhibition": "-7.24% [at 2.29 µM]"}, {"compound": "O=C(c1cc(-c2ccco2)on1)N1CCOCC1", "AC50": "inactive"}, {"compound": "[O-][N+]1(CC[N+]2([O-])CCCCC2)CCCCC1", "activity, negative = inhibition": "-11.4% [at 11.4 µM]"}, {"compound": "CCCn1nnnc1-c1cccc(Cl)c1", "AC50": "inactive"}, {"compound": "O=C(c1ccncc1)N1CCC2(CC1)CN(c1cccc(-c3ccccc3)c1)C2", "AC50": "7.94 µM (active)"}, {"compound": "COc1cccc(-c2cc(C(F)(F)F)nc(N3CCOCC3)n2)c1", "AC50": "28.2 µM (active)"}, {"compound": "Cc1ccc(C(=O)Nc2cc(Cl)ccc2OC(=O)c2ccc(C)cc2)cc1", "activity, negative = inhibition": "-3.15% [at 2.29 µM]"}, {"compound": "COc1ccc(-c2cc(=O)c3c(O)cc(O)cc3o2)cc1", "AC50": "2.51 µM (active)"}, {"compound": "CCc1ncc(CO)n1Cc1cccc2ccccc12", "activity, negative = inhibition": "-11.4% [at 11.4 µM]"}, {"compound": "CCOc1c2ccc(C(=O)NCCCCc3ccccc3)cc2nn1C", "AC50": "inactive"}, {"compound": "COc1ccc(C(=O)Nc2cc(C(C)=O)c(/C=C/N(C)C)oc2=O)cc1", "AC50": "inactive"}, {"compound": "O=C1/C(=N\\O)Cc2ccccc21", "AC50": "inactive"}, {"compound": "Cc1ccccc1NC(=O)Cn1cnc2c1c(=O)n(C)c(=O)n2C", "AC50": "inactive"}, {"compound": "CC1CCCCN1c1nc(-c2ccncc2)nc2ccccc12", "note": "(stereo unspecified)", "AC50": "0.631 µM (active)"}, {"compound": "Cc1ccc(NC(=O)CN2C(=O)N/C(=C/c3ccc(C)o3)C2=O)cc1", "activity, negative = inhibition": "7.39% [at 2.29 µM]"}, {"compound": "COc1ccc(O[C@H]2C=C[C@@H](c3ccccc3)O[C@H]2COC(=O)CC/C(C)=N\\O[C@@H](C)c2cc(-c3c(C)cc(C)cc3C)no2)cc1", "AC50": "3.16 µM (active)"}, {"compound": "CS(=O)(=O)N1CCC[C@@]2(CCN(C(c3ccccc3)c3ccccc3)C2)C1", "AC50": "10 µM (active)"}, {"compound": "C[N+]1(C)C[C@@H](O)C[C@@H]1C(=O)[O-]", "AC50": "inactive"}, {"compound": "CC12COC3(C(=O)Nc4nccs4)CC1CCC32C", "note": "(stereo unspecified)", "AC50": "14.1 µM (active)"}, {"compound": "C=CCNC(=O)/C(=C\\C=C\\c1ccccc1)NC(=O)c1ccc(OCCCC)cc1", "AC50": "8.91 µM (active)"}, {"compound": "COc1ccc(S(=O)(=O)N2CC3CCCN3c3ccc(C(F)(F)F)cc32)cc1", "note": "(stereo unspecified)", "AC50": "1 µM (active)"}, {"compound": "COCC(=O)N1CCC2(CC1)CN(c1ccccn1)C2", "AC50": "inactive"}, {"compound": "Brc1ccc2cccnc2c1", "AC50": "inactive"}, {"compound": "COc1ccc(O[C@H]2C=C[C@@H](c3ccccc3)O[C@H]2COC(=O)CC/C(C)=N/OCC[C@@H]2C=C[C@H](OC(C)=O)[C@H](COC(C)=O)O2)cc1", "AC50": "3.98 µM (active)"}, {"compound": "Cc1nc2ncnn2c(C)c1CCC(=O)NC(C)c1ccc2c(c1)OCCO2", "note": "(stereo unspecified)", "AC50": "15.8 µM (active)"}, {"compound": "CCC1CCCCN1Cc1cc(OC)c(O)c([N+](=O)[O-])c1", "note": "(stereo unspecified)", "AC50": "inactive"}, {"compound": "COc1ccc(NC(=O)c2ncn[nH]2)cc1", "AC50": "inactive"}, {"compound": "O=C(N/N=C/c1ccc(Cl)cc1Cl)Nc1ccccc1", "AC50": "inactive"}, {"compound": "N=C(N)SCCN", "AC50": "inactive"}, {"compound": "O=C(O)[C@@H](O)[C@@H](O)[C@H](O)[C@H](O)CO", "activity, negative = inhibition": "-3.9% [at 11.4 µM]"}, {"compound": "O=c1oc2c(Cl)cc(Cl)cc2cc1-c1nnc(Nc2ccccc2F)s1", "AC50": "inactive"}, {"compound": "CC(C)CO/N=C1/C[C@@H](O)[C@@H](O)[C@@H]2[C@@H]3C(=O)N(C[C@@H]4CCCO4)C(=O)[C@H]3CC[C@@H]12", "activity, negative = inhibition": "-19.4% [at 11.4 µM]"}, {"compound": "O=C(NC1CCCC1)C(c1ccsc1)N(Cc1ccccc1)C(=O)Cc1cccs1", "note": "(stereo unspecified)", "AC50": "2 µM (active)"}, {"compound": "CS(=O)(=O)Nc1cccc(-c2ccc3ncnc(NCCN4CCOCC4)c3c2)c1", "AC50": "15.8 µM (active)"}, {"compound": "COC(=O)c1cn(NC(=O)c2ccc(F)cc2)c(=O)c2ccccc12", "activity, negative = inhibition": "-2.1% [at 2.29 µM]"}, {"compound": "COCCNC(=O)CSc1nc2ccc(N3CCOCC3)cc2c(=O)n1Cc1ccc(OC)cc1", "AC50": "5.01 µM (active)"}, {"compound": "CCOC(=O)c1c(NC(=O)/C=C/c2ccc3c(c2)OCO3)sc(C)c1CC", "AC50": "5.01 µM (active)"}, {"compound": "COc1ccc(C(=O)N/N=C2/SCC(=O)N2Cc2ccc3c(c2)OCO3)cc1OC", "AC50": "1.12 µM (active)"}, {"compound": "COc1ccccc1CNc1ncnc2ccc(-c3cccc(NS(C)(=O)=O)c3)cc12", "AC50": "3.16 µM (active)"}, {"compound": "CCOC(=O)c1ccccc1OCc1cc(/C=N/n2cnnc2)ccc1OC", "AC50": "inactive"}, {"compound": "CC(C)[C@H]1C(=O)C(C(N)=O)=C(O)[C@]2(O)C(=O)C3=C(O)c4c(O)ccc(N(C)C)c4C[C@H]3C[C@@H]12", "AC50": "inactive"}, {"compound": "C[C@@H]1CCC[C@H](C)N1", "activity, negative = inhibition": "-0.959% [at 25.6 µM]"}, {"compound": "CC(C)Cn1c(=O)n(C)c(=O)c2[nH]cnc21", "AC50": "3.98 µM (active)"}, {"compound": "O=C(O)c1ccccc1NCn1c(=S)sc2ccccc21", "activity, negative = inhibition": "-19.2% [at 11.4 µM]"}, {"compound": "O=C1C[C@H](c2ccccc2)[C@@H](c2ccc(Br)cc2)O1", "activity, negative = inhibition": "1.97% [at 11.4 µM]"}, {"compound": "CCCNC(=O)c1c(C)cc(=O)oc1C", "AC50": "inactive"}, {"compound": "COCCNC(=O)CSc1ncnc2sccc12", "activity, negative = inhibition": "0.766% [at 2.29 µM]"}]}]}
